Compound activity as filed in PubChem BioAssay.
Shown are actives, neighbours in structure and some others; about 5.5% of the full set was active somewhere.
uPA generation: inhibitors of cell surface uPA generation; hit rate 0.31% among 330,000; Potency, µM (doses to about 38.3 µM), for inactives: at the highest dose activity change, negative = inhibition, usual class: inhibitors; cell surface uPA generation assay, qHTS; AID 540303; active means well fitted inhibition curve with a large enough effect; inconclusive means small, poorly fitted or top-dose-only effect; inactive means no such curve, though single readings can be large or run the other way; tested in mouse RAW 264.7 cells; further: on the % scale 0 is the no-effect control and ±100 the full control effect; nearly all actives have a fitted effect of over 55% in size
Gal4-VP16 FLuc: counter-screen for ROR gamma inhibitors: Gal4-VP16 reporter; Drosophila S2 Gal4-VP16 UAS-luciferase, luminescence, 20 h; Potency, µM (highest dose often 53.6 µM), for the others: top-dose activity, negative = inhibition, usual class: inhibitors; hit rate 3.5% among 310,000;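 further: Gal4-VP16 expression switched on by copper sulfate through the metallothionein promoter; on the % scale 0 is the no-effect control and ±100 the full control effect; nearly all actives have a fitted effect of over 50% in size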
BCR signal inh: blocks chronic active B-cell receptor signaling | Potency, µM (highest dose often 46.1 µM), for the others: at the top dose activity change, negative = inhibition, most hits filed as inhibitors | AID 493014 | ABC-DLBCL IkBa-CBG/CBR reporter, luminescence ratio, 4 h | hit rate 0.05% among 340,000; active means well fitted inhibition curve with a large enough effect in the signal ratio, with a control signal flat, not every such curve was filed as active; inconclusive means small, poorly fitted or top-dose-only effect, or effect the other way, or a change in a side signal; the % refers to the signal ratio;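 further: plate controls were basal doxycycline-induced cells for no effect and cells given 10 µM MG132 for full effect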
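TMD8 ABC-DLBCL cells carrying doxycycline-inducible green luciferase fused to IkappaBalpha plus unfused red luciferase were exposed to compounds (up to 46 uM) for 4 hrs at 37C. Activity came from the overlap-corrected green/red luminescence ratio.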
a7 integrin act: activators of alpha7 integrin expression for muscular dystrophy; alpha7betagal myoblasts, beta-gal FDG fluorescence, 48 h; Potency, µM (series often up to 38.3 µM), inactives show at the top dose activation, actives largely listed as activators; hit rate 0.064% among 350,000; AID 624291;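 further: 100% = response of the positive control SU9516; nearly all actives have a fitted effect of over 60% in size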
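Alpha7betagal+/- myoblasts (passage 13) were plated 16-24 hr, then exposed to compounds (1:260 dilution of DMSO stock) for 48 hours at 37C. After MPER lysis, β-galactosidase reporter activity was read as FDG fluorescence (ex 480/em 540) after 30 minutes.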
RORg inh: inhibitors of mouse ROR gamma transcriptional activity; Potency, µM (highest dose often 53.6 µM), for inactives: at the highest dose activity change, negative = inhibition, usual class: inhibitors; AID 2551; hit rate 5.4% among 310,000; P51450; Drosophila S2 Gal4-RORgamma UAS-luciferase reporter, 20 h; further: on the % scale 0 is the no-effect control and ±100 the full control effect; nearly all actives have a fitted effect of over 60% in size
Target sequence (P51450 whole entry, looked up, the tested form may be a part): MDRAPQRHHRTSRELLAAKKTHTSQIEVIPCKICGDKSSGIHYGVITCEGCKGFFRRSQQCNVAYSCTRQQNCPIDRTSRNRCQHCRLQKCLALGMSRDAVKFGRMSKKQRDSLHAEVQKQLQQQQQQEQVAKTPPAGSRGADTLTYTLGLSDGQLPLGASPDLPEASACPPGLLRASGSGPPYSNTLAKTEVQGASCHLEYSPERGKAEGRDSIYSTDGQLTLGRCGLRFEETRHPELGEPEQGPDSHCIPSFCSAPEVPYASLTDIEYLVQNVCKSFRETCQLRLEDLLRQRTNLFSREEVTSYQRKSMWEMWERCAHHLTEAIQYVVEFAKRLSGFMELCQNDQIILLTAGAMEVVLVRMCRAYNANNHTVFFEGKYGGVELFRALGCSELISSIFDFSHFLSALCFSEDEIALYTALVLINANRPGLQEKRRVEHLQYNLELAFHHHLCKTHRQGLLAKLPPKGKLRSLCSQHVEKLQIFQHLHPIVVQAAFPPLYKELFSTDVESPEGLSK
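Compounds are pin-transferred onto Drosophila Schneider cells expressing a copper-inducible Gal4–ROR gamma transactivation domain fusion. After 1 hr, copper sulfate is added to 700 uM final; luciferase is read 20 hr later.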
Mito fusion yeast: inhibitors of mitochondrial division or activators of mitochondrial fusion | S. cerevisiae fusion-defective mutant growth rescue, CellTiterGlo 48 h | Potency, µM (doses to about 46.1 µM), without a hit: at the top dose growth rescue (activation), most hits filed as activators | hit rate 0.23% among 320,000 | AID 485298; further: % of control where 0% means no effect; nearly all actives have a fitted effect of over 45% in size
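Luminescent cell viability in 1536-well qHTS format served as the measure of rescued growth in ts fusion-mutant S. cerevisiae cultured on non-fermentable YPEG for 48 hours at 37C.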
* hit, by the source's call; ? = inconclusive; · = not tested or not shown; [ ] = dose if it differs, or a comment. Unless noted, the call rests on the fitted dose curve; in most records, active means well fitted curve in the direction sought with a large enough effect; inconclusive means small, poorly fitted or top-dose-only effect, or another doubt; inactive means no such curve, though single readings can be large; an effect the other way counts as inactive or inconclusive. Potency means the concentration at half of the fitted maximal effect.

SMILES | uPA generation | Gal4-VP16 FLuc | BCR signal inh | a7 integrin act | RORg inh | Mito fusion yeast
COc1ccc(NC(C)C(=O)N/N=C/c2c(O)ccc3ccccc23)cc1 (stereo unspecified) | -1% | 3.5µM* | -2% | -30% | 1.6µM* | 7%
CCCC(=O)Nc1nc2ccc(OCC)cc2s1 | ? | -26% | -10% | 11% | ? | 18%
Cn1c(CSCc2ccc(F)cc2)n[nH]c1=S | 4% | ? | -1% | -47% | ? | -11%
Cn1cc(CNC(=O)c2cc(COc3ccc4c(c3)CCCC4)on2)cn1 | -15% | -7% | ? | -20% | ? | 0%
Cc1ccc(/C=C/c2nc3ccccc3c(=O)[nH]2)cc1 | ? | ? | 12% | 0% | 2.5µM* | -3%
Cn1nc(-c2ccc(Cl)cc2)c2cc(C(=O)NC3CC3)sc21 | ? | 13µM* | -1% | -28% | ? | 2%
COCCCNC(=S)N/N=C/c1ccc(O)cc1O | -6% | -26% | ? | -34% | -37% | -1%
CC(Oc1ccc(Cl)cc1Cl)C(=O)NC(=S)N1CCc2ccccc21 (stereo unspecified) | -9% | 0.89µM* | -10% | -7% | 0.71µM* | 6%
Cc1ccc(/C=C/C(=O)NC(=S)N2CCN(C)CC2)cc1 | 0% | 13µM* | -3% | -6% | 14µM* | -8%
O=C(COc1cccc2cccnc12)N/N=C/c1ccccc1O | 6% | -5% | ? | -3% | ? | -1%
c1ccc(-c2ccc(OCCN3CCCC3)cc2)cc1 | · | -6% | · | · | 1% | ·
CN1CCN(C(=O)CCCOc2cc(=O)n(C)c3ccccc23)CC1 | -12% | -2% | 26µM* | -18% | ? | -1%
Cc1cccc(SCc2noc(C(=O)NC(C)C)c2C(=O)O)c1 | 5% | 16µM* | ? | 4% | ? | 1%
CC(=O)Nc1ccc(S(=O)(=O)NCCC(=O)OCC(=O)NNC(=O)c2ccccc2)cc1 | 1% | · | 0% | 21% | · | -10%
COc1cccc(Nc2ncc3nc(C)c(=O)n(-c4ccccc4)c3n2)c1 | · | -2% | · | · | 42% | ·
Cc1cnc(CNc2ncnc3ccc(-c4ccc(N(C)C)cc4)cc23)cn1 | · | -15% | · | · | 9% | ·
COc1ccc(-c2cc(-c3n[nH]c(=S)n3-c3cccc4ccccc34)[nH]n2)cc1 | -2% | -2%[10 µM] | -19% | 14% | ? | 0%
CN(C)c1ccc(-c2nc3ccccc3c(=O)[nH]2)cc1 | 1.4µM* | ? | ? | 24% | 5.6µM* | 0%
O=c1c2ccccc2c(C=NCc2ccccn2)c(O)n1-c1ccccc1 | 10% | -16% | 4% | 5% | ? | 4%
CC(=O)OC1CC2C(C)(C)C(=O)C3OC3[C@]2(C)C2CC[C@@]3(C)C(c4ccoc4)OC(=O)C4OC43[C@]12C (stereo partly specified) | · | ? | · | · | 30% | ·
Cc1cccnc1NC(=S)Nc1ccc(F)cc1F | -2% | ? | -16% | -34% | 6.3µM* | 6%
O=C1c2ccccc2S(=O)(=O)N1Cc1nc2ccccc2s1 | -5% | 4µM* | ? | 6% | 3.2µM* | -1%
CSC(=NC#N)N1CCN(c2c(C)cccc2C)CC1 | -4% | 14%[10 µM] | -4% | -3% | 11µM* | 4%
COC(=O)Cn1c(=O)c(C(=O)CCl)c(N)n(Cc2ccccc2)c1=O | -16% | -2% | 13% | -7% | -34% | -5%
COc1cccc(/C=N/NC(=S)NCc2ccco2)c1OC | 1% | ? | ? | 44% | 3.5µM* | -7%
SMILES | uPA generation | Gal4-VP16 FLuc | BCR signal inh | a7 integrin act | RORg inh | Mito fusion yeast
Cc1ccc(N(C(=O)CNC(=O)c2ccco2)C(C(=O)NC2CCCCC2)c2cccnc2)cc1C (stereo unspecified) | 0% | -2% | -3% | -20% | -4% | -11%
COCCNc1ncncc1-c1c(C)noc1C | · | -5% | · | · | 7% | ·
CCOc1ccccc1NC(=O)C(=O)/C=C(\O)c1cc(OC)ccc1OC | -7% | ? | ? | -26% | ? | 2%
CCC(=O)NC(=S)Nc1ccccc1C(F)(F)F | 3% | · | · | 2% | · | ·
O=C1CN(C(=O)CSc2nnnn2-c2ccc(Cl)cc2)c2ccccc2N1 | -2% | -3% | ? | -16% | 3.5µM* | 0%
COC(=O)[C@@H]1C[C@H]2CC[C@H](O)C[C@H]2N1Cc1ccc(N2CCOCC2)cc1 | · | -6% | · | · | 1% | ·
CN1CCN(c2ncc3nc(-c4ccccc4)c(=O)n(CCc4ccccc4)c3n2)CC1 | · | 0% | · | · | -44% | ·
Cc1nc(-c2ccccn2)nc(SCC(=O)c2ccccc2)c1Cl | -3% | 11µM* | ? | 8% | 4µM* | 0%
Clc1ccccc1OCCn1cnc2ccccc21 | -15% | 6% | ? | -1% | 8% | -1%
CCN(CC)C(=O)CSc1nc(C)cc(-c2cccs2)c1C#N | 10% | 9% | 8% | 23% | 10µM* | -2%
Cc1cc(C(=O)N/N=C/c2cc(Cl)cc([N+](=O)[O-])c2O)n[nH]1 | 1% | ? | ? | 7% | 7.9µM* | 1%
O=C(Nc1ccc(-c2cn3ccccc3n2)cc1)c1ccc(Cl)cc1 | 8% | 1% | 13% | -4% | -43% | 1%
N#CC(C#N)=C(Nc1ccc(F)cc1)SCc1cccc(F)c1 | -9% | 14µM* | ? | -49% | ? | 5%
O=C(CCN1CCN(c2ccccc2)CC1)N/N=C/c1ccccc1OC(F)F | -1% | ? | -8% | -14% | 11µM* | 2%
CC(C)(C)C(=O)Cn1ncc(N2CCCC2)c(Br)c1=O | -6% | -15% | ? | -20% | -37% | 2%
C=CCSC[C@@H]1Nc2cc(Cl)c(S(N)(=O)=O)cc2S(=O)(=O)N1 | · | -11%[17 µM] | · | · | 4%[16.9 µM] | ·
COc1ccc(C2CC(O)(c3ccccc3)Oc3cc(C)c(Cl)c(C)c32)cc1 (stereo unspecified) | · | -20% | · | · | 43% | ·
FC(F)(F)c1ccc(Cl)c(NC(=S)N/N=C/c2ccccc2C(F)(F)F)c1 | 6% | 0.56µM* | ? | 9% | 0.32µM* | -16%
Cc1cccc2nc(CSc3ccccc3N)cn12 | -3% | · | · | 20% | · | ·
COc1cccc(C(=O)NC(=S)Nc2ccccc2N2CCOCC2)c1 | -13% | 6.3µM* | ? | 9% | 4µM* | 0%
O=C(CSCC(=O)Nc1ccccc1)N/N=C/c1c(O)ccc2ccccc12 | · | 3.5µM* | ? | 0% | 1µM* | 2%
O=C(Nc1ncccn1)c1ccc([N+](=O)[O-])cc1 | 10% | 4% | -6% | 1% | 37% | 0%
COc1ccc(Cl)cc1NC(=O)Nc1ccccc1C(N)=O | 3.2µM* | -9% | ? | -23% | 6% | -2%
CCOc1ccccc1OCCN1CCC(Cc2ccccc2)CC1 | 5% | 6% | -8% | 4% | 12% | -4%
